Assay results reported in PubChem BioAssay (NCATS).
Results filed as inconclusive are left out. Activity calls are given as the source filed them. Calls follow the shape of the dose curve; as a rule, active = well fitted activation curve with a large enough effect; inconclusive = small, poorly fitted or top-dose-only effect; inactive = flat fitted curve, though single readings scatter.

Assay: qHTS for Activators of Parkin Expression: LOPAC Validation Assay (NLuc Reporter) (AID 720572;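 as to activation: 0% = DMSO and 100% = positive control compound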)
Conditions: Parkin promoter NanoLuc reporter cells, luminescence; series mostly up to 46.1 µM; activation: at the top concentration
Text: Parkin is an E3 ubiquitin ligase localized in the cytosol of cells expressed in many tissues, including brain, skeletal muscle, heart and liver tissues. One hour after stress induction by mitochondrial uncouplers (which mimic mitochondria damage by decreasing the mitochondrial inner membrane electrochemical gradient that is used to produce ATP), Parkin translocates from the cytosol to mitochondria in many cultured cell types, including neurons and HeLa cells. Administration of other mitochondrial poisons, such as Paraquat and azide in cells lacking mitochondrial DNA (mtDNA), induces Parkin translocation to mitochondria. […] It was proposed that Parkin (together with Pink1) mediates a mitochondrial quality control pathway to maintain organelle population fidelity by removing damaged mitochondria. Understanding the normal physiologic role of Parkin (and Pink1) may uncover novel treatment strategies for sporadic Parkinson's disease patients with mutation in these genes.
A cell based qHTS in 1536 well format was developed assess modulation of Parkin expression using a neuronal cell line that stably expresses a stably expresses a luminescent coincidence reporter (FLuc and NLuc reporters) behind the Parkin promoter. The LOPAC library is used to validate the assay for quantitative high-throughput screening. The data herein reports the signal from the NLuc reporter. An increase in this signal = activation of Parkin expression. For this assay , a positive control normalized signal increase corresponding to a high quality qHTS curve class in both luminescent channels is the desired outcome for this assay.
NIH Chemical Genomics Center [NCGC]
NIH Molecular Libraries Probe Centers Network [MLPCN]
Assay Submitter (PI): Richard Youle, National Institute of Neurological Disorders and Strokes (NINDS), NIH
[1] Narendra, D., et al., Parkin is recruited selectively to impaired mitochondria and promotes their autophagy. J Cell Biol, 2008. 183(5): p.
[2] Suen, D.F., et al., Parkin overexpression selects against a deleterious mtDNA mutation in heteroplasmic cybrid cells. Proc Natl Acad Sci U S A, 2010. […] 11835-40.
[3] Cheng K, Inglese J. A coincedence reporter-gene system for high-throughput screening. Nat Methods. 2012: 9(10);937
Five microliters (1,500 cells/well) of the Parkin coincidence reporter cells were seeded to 1536 well assay plates (Greiner Catalog # 789173-F) and incubated at 37 C, 5% CO2 for 24 hours. Compounds (23 nL) were pinned using the Kalypsys robotic system equipped with 1536 pin head adaptor in 7-point dose response. The assay plates were incubated for additional 24 hr at 37 C, 5% CO2 followed by a volume reduction in each well to 2 uL using an automated plate washer/aspirator. Following the volume reduction,2 uL of FLuc detection reagent and plates were incubated for 10 minutes at room temperature. The FLuc luminescence signal was obtained using the PerkinElmer ViewLux plate imager and then 2 uL of NanoLuc detection reagent was added to the plates. After another 10 minute incubation, NanoLuc signal was obtained using the PerkinElmer ViewLux plate imager as before. Data from each channel was normalized to DMSO (neutral control) and the positive control compounds (100%).
Potency is read from the fitted curve at half-maximal effect.

| SMILES | activation | Potency |
| --- | --- | --- |
| O=C(O)C1CCCNC1 (stereo not given) | -2.88% (inactive) | – |
| N#CC(C#N)=C(N)/C(C#N)=C/c1ccc(O)cc1 | -2.65% (inactive) | – |
| Nc1nc2ccc(Cl)cc2c2nc(-c3ccco3)nn12 | 8.71% (inactive) | – |
| Oc1ccc(Cn2cc[nH]c2=S)cc1 | -2.44% (inactive) | – |
| Oc1cc(O)c2c(c1)O[C@H](c1ccc(O)c(O)c1)[C@@H](O)C2 | -0.128% (inactive) | – |
| Cc1nc2c(OCc3ccccc3)cccn2c1CC#N | 2.73% (inactive) | – |
| CCCCCC(O)CCCC(=O)O (stereo not given) | -2.13% (inactive) | – |
| O=C(O)C1=CCCNC1 | -1.27% (inactive) | – |
| CSC(=N)N | 2.48% (inactive) | – |
| [Li+] | -1.99% (inactive) | – |
| O=C1NC(=O)c2cc(Nc3ccccc3)c(Nc3ccccc3)cc21 | -3.79% (inactive) | – |
| CC(C)C[C@H](NC(=O)C1OC1C(=O)O)C(=O)NCCCCN=C(N)N (stereo not given in full) | -3.3% (inactive) | – |
| Nc1ncnc2c1nc(Sc1ccc(Cl)cc1)n2[C@H]1OC2COP(=O)(O)O[C@@H]2C1O (stereo not given in full) | -1.76% (inactive) | – |
| CCCn1c(=O)c(C)cn2nc(N)nc12 | 3.24% (inactive) | – |
| C=CC[C@H](N)C(=O)O | -1.75% (inactive) | – |
| O=C(O)C1CN(CCCP(=O)(O)O)CCN1 (stereo not given) | 0.7% (inactive) | – |
| N=C(N)c1ccccc1 | -1.66% (inactive) | – |
| O=C1OC(=O)C2C3CCC(O3)C12 (stereo not given) | 12.2% (inactive) | – |
| Nc1ccc(CCNc2ncnc3c2ncn3C2OC(CO)C(O)C2O)cc1 (stereo not given) | 2.4% (inactive) | – |
| CC(C)(C)c1cc(/C=C(\C#N)C(N)=S)cc(C(C)(C)C)c1O | -1.48% (inactive) | – |

| SMILES | activation | Potency |
| --- | --- | --- |
| CC1CCN=C(N)S1 (stereo not given) | 1.77% (inactive) | – |
| N=C(N)c1ccc(OCCCCCOc2ccc(C(=N)N)cc2)cc1 (tested in a mixture with another compound) | -18.9% (inactive) | – |
| Nc1ccc(-c2nc3ccc(-c4nc5ccc(N)cc5[nH]4)cc3[nH]2)cc1 | 7.52% (inactive) | – |
| O=C(O)c1cc2cc(F)ccc2[nH]1 | -3.64% (inactive) | – |
| Nc1ncnc2c1ncn2C1CCCO1 (stereo not given) | -2.28% (inactive) | – |
| Cc1cccc(C2CN(C)CCc3c2cc(O)c(O)c3Cl)c1 (stereo not given) | -0.0979% (inactive) | – |
| OC1(c2ccc(Cl)cc2)CCN(Cc2c[nH]c3ccccc23)CC1 | -8.31% (inactive) | – |
| Nc1ncnc2c1ncn2C1CCCC1 | 6.16% (inactive) | – |
| CCOC(=O)C12CC1/C(=N/O)c1ccccc1O2 (stereo not given) | -3.21% (inactive) | – |
| COC(=O)C1=C(C)NC(C)=C([N+](=O)[O-])C1c1ccccc1C(F)(F)F (stereo not given) | 13.5% (inactive) | – |
| CCCc1c(-c2ccc(O)cc2)nn(-c2ccc(O)cc2)c1-c1ccc(O)cc1 | – | 2060 nM (active) |
| CNCCNS(=O)(=O)c1cccc2cnccc12 | 17.2% (inactive) | – |
| CN(C)CCCc1cc(C(=O)Nc2ccc(-c3ccncc3)cc2)ccc1O | 6.9% (inactive) | – |
| CN1CCN(c2nc3cc(C(F)(F)F)ccc3n3cccc23)CC1 | -0.962% (inactive) | – |
| CCCCCCC/C=C\CCCCCCCCC(=O)O | 12.4% (inactive) | – |
| O=C(O)C1CCNCC1 | 0.461% (inactive) | – |
| CN(C)C(=O)/N=N/C(=O)N(C)C | -4.25% (inactive) | – |
| CCCCC[C@H](CC(=O)NO)C(=O)N[C@H](C(=O)N1CCC[C@H]1CO)C(C)C | -4.96% (inactive) | – |
| O=C(N[C@@H](Cc1ccccc1)C(=O)CCl)OCc1ccccc1 | -26.9% (inactive) | – |
| Cc1nc2n(c(=O)c1CCN1CCC(c3noc4cc(F)ccc34)CC1)CCCC2O (stereo not given) | -3.77% (inactive) | – |
